Measurements published in PubChem BioAssay (Tox21).
Results filed as inconclusive are left out. Values without a mark were called inactive. Calls follow the shape of the full dose curve.

Molecular target: Beta-2 adrenergic receptor (Homo sapiens) (UniProt P07550)
Assay: Adrenergic beta2 receptor (ADRB2) small molecule antagonists, cell-based qHTS assay (AID 1963592); also: nearly all actives have a fitted effect of over 50% in size
Details: CHO-ADRB2 cells, isoproterenol-stimulated cAMP HTRF ratio, 0.5 h; series mostly up to 92.4 µM; activity change, negative = inhibition: at the top concentration
Method in brief: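 Cells (CHO, stable ADRB2 overexpression) incubated 18-20hr at 37C; compounds added from DMSO; agonist mix (1nM isoproterenol, 100uM IBMX, 25uM Ro-20-1724) added; 0.5hr RT; d2-cAMP and anti-cAMP-cryptate added; 1hr RT; 665/615 nm read.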
% is scaled to controls: 0 for no effect and ±100 for the full control effect.

Beta-2 adrenergic receptor (Homo sapiens), sequence (P07550 whole entry, looked up): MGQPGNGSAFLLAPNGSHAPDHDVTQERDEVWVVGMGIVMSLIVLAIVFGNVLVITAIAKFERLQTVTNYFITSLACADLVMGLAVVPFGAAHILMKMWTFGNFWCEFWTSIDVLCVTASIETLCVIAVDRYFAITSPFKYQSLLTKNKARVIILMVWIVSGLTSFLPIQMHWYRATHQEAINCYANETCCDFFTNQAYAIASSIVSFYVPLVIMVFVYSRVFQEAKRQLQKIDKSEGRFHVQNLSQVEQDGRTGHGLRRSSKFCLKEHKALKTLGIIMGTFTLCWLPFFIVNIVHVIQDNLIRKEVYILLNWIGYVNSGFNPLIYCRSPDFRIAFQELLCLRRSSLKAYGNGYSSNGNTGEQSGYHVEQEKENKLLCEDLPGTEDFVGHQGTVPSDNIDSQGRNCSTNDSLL

Row | Structure (SMILES) | activity change, negative = inhibition
1 | CC[C@H](C)C(=O)O[C@H]1C[C@H](O)C=C2C=C[C@H](C)[C@H](CC[C@@H](O)C[C@@H](O)CC(=O)O)[C@H]21 | -2.33%
2 | CC(=O)c1ccc2c(c1)Cc1ccccc1-2 | -16.3%
3 | Cn1c(=O)c2c(ncn2CC2OCCO2)n(C)c1=O | 3.35% [at 42.5 µM]
4 | C=CCc1cc(S(=O)(=O)c2ccc(O)c(CC=C)c2)ccc1O | -16.5%
5 | CCCCOc1ccc(CC(=O)NO)cc1 | 1.91% [at 42.5 µM]
6 | CC(C)=CC=O | 1.83%
7 | O=C(O)c1cccnc1Nc1cccc(C(F)(F)F)c1 | -20.5% [at 42.5 µM]
8 | O=C1CCc2cc(OCCCCc3nnnn3C3CCCCC3)ccc2N1 | 4.78% [at 42.5 µM]
9 | CCC(C)(C)OC | -10.2%
10 | CC(=O)CCC1=C(C)CCCC1(C)C | 14.3%
11 | CCN1CCN(C(=O)N[C@@H](C(=O)N[C@@H]2C(=O)N3[C@@H]2SC(C)(C)[C@H]3C(=O)O)c2ccccc2)C(=O)C1=O | 0.382% [at 42.5 µM]
12 | CCCCCC(C)O (stereo not drawn) | 1.32%
13 | CC1(C)O[C@@H]2C[C@H]3[C@@H]4C[C@H](F)C5=CC(=O)C=C[C@]5(C)[C@H]4[C@@H](O)C[C@]3(C)[C@]2(C(=O)CO)O1 | -6.13% [at 42.5 µM]
14 | C=C(C)C(=O)OCc1ccccc1 | 1.78%
15 | O=C(Cl)c1cccc([N+](=O)[O-])c1 | 6.36%
16 | CN1CC(=O)N2[C@H](c3ccc4c(c3)OCO4)c3[nH]c4ccccc4c3C[C@@H]2C1=O | 0.495% [at 42.5 µM]
17 | CCCc1nc(C)c2c(=O)[nH]c(-c3cc(S(=O)(=O)N4CCN(CC)CC4)ccc3OCC)nn12 | -1.27% [at 42.5 µM]

Row | Structure (SMILES) | activity change, negative = inhibition
18 | COc1ccnc(CS(=O)c2nc3ccc(OC(F)F)cc3[nH]2)c1OC (stereo not drawn) | -1.14% [at 42.5 µM]
19 | Cc1ccc(OC(=O)CC(C)C)cc1 | 0.118%
20 | O=C(O)CO | -1.34%
21 | O=C(Nc1cccc(Cl)c1)OCC#CCCl | -2.41%
22 | CCNC(=O)NCc1cccc(Cl)c1 | 5.87% [at 42.5 µM]
23 | O=C1CCCCCO1 | 1.14%
24 | COc1nc(C)nc(Cl)c1NC1=NCCN1 | 0.874% [at 42.5 µM]
25 | Cc1ccc(Cl)c(Nc2ccccc2C(=O)O)c1Cl | -2.41% [at 42.5 µM]
26 | CCOC(=O)CC(=O)c1ccccc1 | 1.79%
27 | O=C1CCCCC1C1CCCCC1 (stereo not drawn) | 3.15%
28 | N#Cc1ccccc1O | -7.12%
29 | O=C1NCC2(CCN(CCc3ccccc3)CC2)O1 | -11.5% [at 42.5 µM]
30 | CN(C)C(=O)Nc1ccccc1 | 11.8%
31 | CC(C)CO | 1.32%
32 | CC[C@H]1OC(=O)[C@H](C)[C@@H](O[C@H]2C[C@@](C)(OC)[C@@H](O)[C@H](C)O2)[C@H](C)[C@@H](O[C@@H]2O[C@H](C)C[C@H](N(C)C)[C@H]2O)[C@](C)(O)C[C@@H](C)/C(=N\OCOCCOC)[C@H](C)[C@@H](O)[C@]1(C)O | -0.293% [at 42.5 µM]
33 | Nc1ccc(Oc2ccc(N)c(N)c2)cc1 | 5.37%
